Measurements from PubChem BioAssay.
Unmarked numbers belong to inactive results. Activity calls are given as the source filed them. Unless noted, no stated cut-off is given here; in the data, active means inhibition above about 30%; inactive means the rest.

Assays:
[1] = target: Nuclear receptor coactivator 3 (Homo sapiens) (UniProt Q9Y6Q9); test: SRC3 coactivator transcriptional activity inhibitors, confirmation, cell-based, luminescence, quadruplicate (AID 588792;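 active means mean inhibition over 43.08%, the solvent-only control mean plus 3 SD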;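 further: 0% = DMSO treated cells and 100% = gossypol at 36 µM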); settings: HEK293 GAL4-SRC3 luciferase reporter, at 3.6 µM, hits give high values
Sequence of Nuclear receptor coactivator 3 (Homo sapiens) (Q9Y6Q9 whole entry, looked up, the tested form may be a part): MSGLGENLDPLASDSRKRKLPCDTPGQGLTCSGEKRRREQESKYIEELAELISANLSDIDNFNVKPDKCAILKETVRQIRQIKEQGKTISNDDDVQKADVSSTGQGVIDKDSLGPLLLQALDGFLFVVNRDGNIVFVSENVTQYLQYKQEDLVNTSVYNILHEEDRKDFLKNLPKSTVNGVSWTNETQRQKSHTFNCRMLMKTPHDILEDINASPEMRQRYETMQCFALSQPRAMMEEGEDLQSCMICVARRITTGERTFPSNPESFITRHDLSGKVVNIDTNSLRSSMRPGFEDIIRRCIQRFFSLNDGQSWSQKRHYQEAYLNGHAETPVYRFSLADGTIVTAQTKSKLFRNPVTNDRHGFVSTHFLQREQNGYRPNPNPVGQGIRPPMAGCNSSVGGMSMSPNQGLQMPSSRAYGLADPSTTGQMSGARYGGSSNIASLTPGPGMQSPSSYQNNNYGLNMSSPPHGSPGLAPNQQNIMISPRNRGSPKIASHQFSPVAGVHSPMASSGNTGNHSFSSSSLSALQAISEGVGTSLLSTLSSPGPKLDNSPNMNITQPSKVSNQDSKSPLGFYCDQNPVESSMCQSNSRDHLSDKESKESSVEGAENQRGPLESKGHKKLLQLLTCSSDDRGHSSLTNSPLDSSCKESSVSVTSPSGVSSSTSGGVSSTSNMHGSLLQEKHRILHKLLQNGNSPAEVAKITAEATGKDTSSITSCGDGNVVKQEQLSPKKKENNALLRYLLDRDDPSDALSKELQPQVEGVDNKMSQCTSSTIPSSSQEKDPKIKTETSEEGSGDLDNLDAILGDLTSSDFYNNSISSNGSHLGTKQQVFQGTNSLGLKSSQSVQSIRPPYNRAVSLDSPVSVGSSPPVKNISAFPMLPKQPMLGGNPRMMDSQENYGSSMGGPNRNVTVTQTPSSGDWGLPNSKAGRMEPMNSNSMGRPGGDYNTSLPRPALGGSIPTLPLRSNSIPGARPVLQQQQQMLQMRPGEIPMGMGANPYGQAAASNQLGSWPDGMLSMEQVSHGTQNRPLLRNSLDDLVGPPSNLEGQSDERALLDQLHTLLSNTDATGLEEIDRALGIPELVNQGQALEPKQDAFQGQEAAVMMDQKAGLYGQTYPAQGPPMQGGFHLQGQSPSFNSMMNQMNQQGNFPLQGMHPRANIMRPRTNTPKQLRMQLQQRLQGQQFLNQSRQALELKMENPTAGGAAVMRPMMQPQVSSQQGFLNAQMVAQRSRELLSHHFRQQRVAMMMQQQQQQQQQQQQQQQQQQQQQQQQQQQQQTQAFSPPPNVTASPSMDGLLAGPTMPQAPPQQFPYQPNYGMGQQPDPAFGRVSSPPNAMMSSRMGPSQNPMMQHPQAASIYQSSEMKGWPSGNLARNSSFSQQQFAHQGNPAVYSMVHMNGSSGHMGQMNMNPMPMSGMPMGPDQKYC

[2] = test system: transactivating tegument protein VP16 (Human herpesvirus 1), Gal4-VP16 luciferase reporter; test: VP16 transactivation inhibitors, counter-screen for SRC3 inhibitor project, cell-based, luminescence, high throughput (AID 588794); settings: mammalian cells, VP16-driven luciferase reporter luminescence; at 3.6 µM; hits give high values
[3] = test system: transactivating tegument protein VP16 (Human herpesvirus 1); test: VP16 transactivation reporter inhibitors, counter-screen for SRC2 inhibitor project, cell-based, luminescence, single concentration (AID 652007; in the data active means inhibition above about 36%); settings: cell-based VP16 transactivation luciferase reporter, at 8.9 µM, hits give high values
[4] = target: Nuclear receptor coactivator 2 (Homo sapiens) (UniProt Q15596); test: SRC2 coactivator transcriptional activity inhibitors, confirmation, cell-based, luminescence, HEK293, triplicate (AID 652008;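 active means mean inhibition above 46.5%, the solvent-only control mean plus 3 SD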;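 further: 0% = DMSO-treated cells and 100% = Gossypol at 36 µM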); settings: HEK293 GAL4-SRC2 luciferase reporter, at 8.9 µM, hits give high values
Sequence of Nuclear receptor coactivator 2 (Homo sapiens) (Q15596 whole entry, looked up, the tested form may be a part): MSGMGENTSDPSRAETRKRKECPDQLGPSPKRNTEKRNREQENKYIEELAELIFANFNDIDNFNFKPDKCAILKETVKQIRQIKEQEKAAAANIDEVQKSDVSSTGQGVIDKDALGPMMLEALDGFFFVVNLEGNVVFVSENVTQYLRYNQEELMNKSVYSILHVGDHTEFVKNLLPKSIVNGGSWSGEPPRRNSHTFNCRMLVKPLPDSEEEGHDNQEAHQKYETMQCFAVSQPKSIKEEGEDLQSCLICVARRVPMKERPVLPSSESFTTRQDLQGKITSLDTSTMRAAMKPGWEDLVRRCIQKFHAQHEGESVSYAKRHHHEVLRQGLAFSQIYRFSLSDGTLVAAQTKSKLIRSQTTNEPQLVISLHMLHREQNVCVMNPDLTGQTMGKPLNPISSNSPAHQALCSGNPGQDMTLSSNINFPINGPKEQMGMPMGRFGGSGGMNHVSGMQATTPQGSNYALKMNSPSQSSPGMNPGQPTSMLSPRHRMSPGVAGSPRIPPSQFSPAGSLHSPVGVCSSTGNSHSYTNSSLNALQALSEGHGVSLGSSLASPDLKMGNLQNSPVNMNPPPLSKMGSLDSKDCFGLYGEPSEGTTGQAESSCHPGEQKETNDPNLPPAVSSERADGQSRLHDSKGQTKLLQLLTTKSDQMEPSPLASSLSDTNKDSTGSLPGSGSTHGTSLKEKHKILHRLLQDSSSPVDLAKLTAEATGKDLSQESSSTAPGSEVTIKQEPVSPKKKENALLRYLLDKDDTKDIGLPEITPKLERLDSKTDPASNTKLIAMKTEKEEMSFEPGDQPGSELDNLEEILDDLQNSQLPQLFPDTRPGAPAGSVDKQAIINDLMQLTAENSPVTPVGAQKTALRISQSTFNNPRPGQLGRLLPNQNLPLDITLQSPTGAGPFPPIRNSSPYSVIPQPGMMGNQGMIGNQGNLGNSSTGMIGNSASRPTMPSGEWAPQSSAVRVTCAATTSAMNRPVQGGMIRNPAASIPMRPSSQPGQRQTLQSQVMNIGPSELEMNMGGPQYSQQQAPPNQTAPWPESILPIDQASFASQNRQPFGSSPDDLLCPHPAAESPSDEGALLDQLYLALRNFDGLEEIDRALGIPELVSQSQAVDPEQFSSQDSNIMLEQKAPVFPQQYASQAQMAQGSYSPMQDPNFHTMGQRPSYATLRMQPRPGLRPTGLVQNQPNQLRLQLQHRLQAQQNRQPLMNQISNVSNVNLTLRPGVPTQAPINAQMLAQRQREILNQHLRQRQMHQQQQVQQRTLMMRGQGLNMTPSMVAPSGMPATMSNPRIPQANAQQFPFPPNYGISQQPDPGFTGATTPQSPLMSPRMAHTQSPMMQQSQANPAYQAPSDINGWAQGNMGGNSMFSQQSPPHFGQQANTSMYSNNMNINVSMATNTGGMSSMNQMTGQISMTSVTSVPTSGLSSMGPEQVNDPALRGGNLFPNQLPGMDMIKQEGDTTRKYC

[5] = target: Nuclear receptor subfamily 5 group A member 2 (Homo sapiens) (UniProt O00482); test: LRH-1 (NR5A2) inverse agonists, retest, confirmation, cell-based, luminescence (AID 651613; in the data active means inhibition above about 42%;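 further: HEK293T cells co-transfected with LRH-1 and StAR promoter luciferase reporter; 0% = vehicle wells and 100% = parental cells lacking receptor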); settings: cell-based LRH-1 luciferase reporter, inverse agonism; at 3.6 µM; hits give high values
Sequence of Nuclear receptor subfamily 5 group A member 2 (Homo sapiens) (O00482 whole entry, looked up): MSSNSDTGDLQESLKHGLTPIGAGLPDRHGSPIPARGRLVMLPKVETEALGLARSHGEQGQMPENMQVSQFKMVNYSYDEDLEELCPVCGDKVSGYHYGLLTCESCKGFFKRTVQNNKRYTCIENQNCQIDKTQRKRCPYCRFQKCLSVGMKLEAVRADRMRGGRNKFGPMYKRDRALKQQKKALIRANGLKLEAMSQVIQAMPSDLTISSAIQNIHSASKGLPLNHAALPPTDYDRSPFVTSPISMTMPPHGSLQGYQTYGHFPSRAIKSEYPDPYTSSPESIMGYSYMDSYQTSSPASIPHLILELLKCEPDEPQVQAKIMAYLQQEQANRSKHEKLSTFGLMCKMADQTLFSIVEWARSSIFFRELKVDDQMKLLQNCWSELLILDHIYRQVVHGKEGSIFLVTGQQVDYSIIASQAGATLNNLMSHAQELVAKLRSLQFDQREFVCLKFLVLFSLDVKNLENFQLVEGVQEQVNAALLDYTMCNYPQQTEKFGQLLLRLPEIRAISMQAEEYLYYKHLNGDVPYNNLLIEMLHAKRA

[6] = target: Steroidogenic factor 1 (Homo sapiens) (UniProt Q13285); test: SF1 (NR5A1) inverse agonists, counter-screen for LRH-1 inverse agonist project, cell-based, luminescence, high throughput (AID 651614; in the data active means inhibition above about 44%;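 further: cells cotransfected with StAR promoter reporter and SF1 expression vector; 0% = vehicle on cells with receptor and 100% = vehicle on cells lacking receptor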); settings: cell-based SF1 luciferase reporter, at 3.6 µM, hits give high values
Sequence of Steroidogenic factor 1 (Homo sapiens) (Q13285 whole entry, looked up): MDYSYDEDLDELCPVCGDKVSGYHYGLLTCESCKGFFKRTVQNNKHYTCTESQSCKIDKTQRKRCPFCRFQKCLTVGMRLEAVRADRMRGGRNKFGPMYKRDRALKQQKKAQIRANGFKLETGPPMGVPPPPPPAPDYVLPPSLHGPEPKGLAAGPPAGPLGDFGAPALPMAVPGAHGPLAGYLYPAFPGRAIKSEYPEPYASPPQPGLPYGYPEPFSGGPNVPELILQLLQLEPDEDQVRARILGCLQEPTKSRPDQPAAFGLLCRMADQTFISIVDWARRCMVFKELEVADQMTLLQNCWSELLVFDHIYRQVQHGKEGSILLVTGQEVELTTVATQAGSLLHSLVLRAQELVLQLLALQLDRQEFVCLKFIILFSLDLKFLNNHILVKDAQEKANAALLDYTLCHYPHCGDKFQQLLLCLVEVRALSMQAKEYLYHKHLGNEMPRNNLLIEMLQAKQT

[7] = StAR promoter reporter inhibitors, counter-screen for LRH-1 inverse agonist project, cell-based, luminescence, high throughput (AID 651611; in the data active means inhibition above about 28%); settings: StAR promoter luciferase reporter counterscreen, at 3.6 µM, hits give high values
[8] = VP16 transactivation reporter inhibitors, counter-screen for LRH-1 inverse agonist project, cell-based, luminescence, high throughput (AID 651615; in the data active means inhibition above about 33%); settings: Gal4-VP16 luciferase reporter cells, at 3.6 µM, hits give high values

Compound | inhibition [1] | inhibition [2] | inhibition [3] | inhibition [4] | inhibition [5] | inhibition [6] | inhibition [7] | inhibition [8]
Cc1cc2nccc(-c3ccncc3)n2n1 | 38.2% | 22.4% | 3.85% | 33.4% |  |  |  | 
CC(C)(C)c1ccc(-c2noc(CCC(=O)Nc3cccnc3)n2)cc1 | 41% | 25.7% | 67.8% (active) | 80.8% (active) |  |  |  | 
CC[C@@]1(O)C(=O)OCc2c1cc1n(c2=O)Cc2cc3c(CN(C)C)c(O)ccc3nc2-1 | 89.8% (active) | 53.2% (active) | 32.9% | 46% | 99.7% (active) | 85.7% (active) |  | 
COc1cc(/C=C/C(=O)c2ccc3c(c2)OCCO3)cc(Br)c1OCC(=O)N(C)C | 76.6% (active) | 62.6% (active) | 30.9% | 50.3% (active) |  |  |  | 
Cc1ccc(-n2c(-c3ccc(Cl)cc3)c[n+]3c2CCC3)cc1 | 16.1% | 21.9% | 13.4% | 18.6% |  |  |  | 
COc1ccc(C(=O)C(CCC(CNC(C)(C)C)C(=O)c2ccc(OC)cc2)CNC(C)(C)C)cc1 (centres undefined) | -9.42% | 4.54% | 10.4% | 20.1% |  |  |  | 
COCCN(C(=O)CCl)C(C(=O)NC1CCCCC1)c1ccccc1C (centres undefined) | 52.3% (active) | 38.7% (active) | 45.5% (active) | 58.5% (active) |  |  |  | 
Cc1ccc2nc(NC(=O)CSCC(=O)OCC(=O)c3ccc(Br)cc3)sc2c1 | 36.5% | 40.5% (active) | 77.8% (active) | 89.2% (active) |  |  |  | 
COc1ccc2nc(C)cc(Sc3nc4ccccc4s3)c2c1 | 28.2% | 18.1% | 26% | 51.3% (active) |  |  |  | 
Cc1cccc(CN2CCN(C(=O)CCl)CC2)c1 | 31.7% | 18.2% | 38% (active) | 33.5% |  |  |  | 
COc1ccc(/C=C/C(=O)c2ccc3c4c(cccc24)CC3)cc1OC | 21.5% | 25.6% | 25.2% | 67.6% (active) |  |  |  | 
NS(=O)(=O)c1ccc(Sc2nc3ccccc3s2)c([N+](=O)[O-])c1 | 53.3% (active) | 27.4% | 33% | 58.3% (active) | 75.3% (active) | 67.5% (active) | 78.7% (active) | 55.2% (active)
